Laboratory results published in PubChem BioAssay AID623888 (Vanderbilt Specialized Chemistry Center, 2012).

Molecular target: Metabotropic glutamate receptor 3 (Rattus norvegicus) (UniProt P31422)
Assay: PubChem AID 623888
Settings: HEK/GIRK rat mGlu3, thallium flux fluorescence, Schild, at 3 µM; % glutamate max: glutamate max response with compound, stronger effect = lower value; glutamate EC50 fold shift: stronger effect = higher value

Chain of Metabotropic glutamate receptor 3 (Rattus norvegicus) (P31422 whole entry, looked up): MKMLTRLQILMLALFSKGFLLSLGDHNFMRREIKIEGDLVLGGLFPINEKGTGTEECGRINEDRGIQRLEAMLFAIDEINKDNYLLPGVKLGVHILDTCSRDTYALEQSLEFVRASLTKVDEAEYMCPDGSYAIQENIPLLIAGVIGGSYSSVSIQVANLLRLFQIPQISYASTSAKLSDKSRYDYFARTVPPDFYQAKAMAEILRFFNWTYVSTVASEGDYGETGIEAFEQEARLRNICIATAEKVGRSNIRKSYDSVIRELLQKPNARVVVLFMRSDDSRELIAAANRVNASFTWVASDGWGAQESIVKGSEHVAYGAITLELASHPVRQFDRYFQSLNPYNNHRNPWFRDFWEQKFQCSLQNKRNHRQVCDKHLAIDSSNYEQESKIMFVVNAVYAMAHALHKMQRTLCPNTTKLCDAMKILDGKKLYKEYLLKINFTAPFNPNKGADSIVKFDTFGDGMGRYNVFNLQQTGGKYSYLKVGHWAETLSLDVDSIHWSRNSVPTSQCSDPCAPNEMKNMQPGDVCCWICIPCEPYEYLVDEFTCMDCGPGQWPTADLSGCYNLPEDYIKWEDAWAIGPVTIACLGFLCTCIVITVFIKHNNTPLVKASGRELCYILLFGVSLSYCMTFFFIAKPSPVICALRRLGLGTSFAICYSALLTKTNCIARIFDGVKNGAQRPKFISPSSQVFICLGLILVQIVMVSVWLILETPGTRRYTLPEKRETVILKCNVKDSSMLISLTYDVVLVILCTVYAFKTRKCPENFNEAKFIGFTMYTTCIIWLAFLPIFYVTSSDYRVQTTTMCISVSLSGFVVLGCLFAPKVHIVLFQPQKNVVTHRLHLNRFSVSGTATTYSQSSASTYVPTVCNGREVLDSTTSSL

Question: What does the source list for `COc1ccc(C#Cc2ccc(C(=O)N3CCC[C@@H](CO)C3)cc2)cc1`?
Answer: % glutamate max: 88.9%; glutamate EC50 fold shift: 1.48
